The entries come from a sample that favours hits as a whole.
ST2 IL33 inh = inhibitors of human ST2 (IL1RL1) binding to IL-33, primary screen, biochemical, AlphaLISA | Interleukin-1 receptor-like 1 (Homo sapiens), Q01638 | AlphaLISA ST2-Fc/biotin-IL-33 interaction, 1 h | inhibition, % for hits at 17 µM | actives 2.3% (n = 78,000); in the data active means inhibition above about 30%
Target sequence (Q01638 whole entry, looked up): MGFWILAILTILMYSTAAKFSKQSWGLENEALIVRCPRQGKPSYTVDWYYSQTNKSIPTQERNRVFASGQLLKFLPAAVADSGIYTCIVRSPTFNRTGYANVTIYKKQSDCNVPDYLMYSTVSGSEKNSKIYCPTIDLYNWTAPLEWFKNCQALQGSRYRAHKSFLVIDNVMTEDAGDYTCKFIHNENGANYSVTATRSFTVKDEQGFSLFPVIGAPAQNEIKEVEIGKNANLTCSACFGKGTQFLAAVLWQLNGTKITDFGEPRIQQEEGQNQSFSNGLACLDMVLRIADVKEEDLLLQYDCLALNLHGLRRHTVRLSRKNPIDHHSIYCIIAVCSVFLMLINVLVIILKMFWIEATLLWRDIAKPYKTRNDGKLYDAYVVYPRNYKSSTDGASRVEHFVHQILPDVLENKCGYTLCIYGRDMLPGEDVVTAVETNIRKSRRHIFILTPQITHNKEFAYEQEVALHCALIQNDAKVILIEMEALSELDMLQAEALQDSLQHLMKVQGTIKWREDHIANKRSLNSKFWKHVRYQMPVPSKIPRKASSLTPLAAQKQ
* = called active by the depositor; i = inactive; ! = repeats disagree.

SMILES	ST2 IL33 inh
Cc1cc(-c2c(-c3ccccc3)ncn2CCOc2nonc2C)n[nH]1	i
Cc1cc(C)cc(N2CCn3c2nc2c3c(=O)n(C)c(=O)n2C)c1	i
CCN(CC)c1ccc(C2C(C#N)=C(N)Oc3n[nH]c(C)c32)cc1 (configuration not stated)	i
C=CCNc1nc2ccccc2nc1NS(=O)(=O)c1ccc(Br)cc1	33%*
O=C(NC[C@H]1O[C@@H](CO)[C@@H](O)[C@H]1N1CCN(c2ccc(F)cc2)CC1)c1cccc(F)c1	i
CCN(CC)CCNC(=O)C1(O)c2cc(Br)ccc2NC(=O)N1c1ccccc1 (configuration not stated)	31%*!
Cc1nc2cc(C(=O)N3CC(c4cccnc4)C3)ccc2n1-c1ccccc1	i
O=C(CN1C(=O)CSc2ccc(S(=O)(=O)N3CCCCC3)cc21)NCCN1CCCC1	i
COc1cc(/C=C(\C#N)c2nc3ccccc3s2)cc(OC)c1OC	34%*
Cc1ccc(N2C(=O)c3cccnc3C2=O)c(C)c1	i
CN(CC(=O)Nc1ccc(F)c(Cl)c1)S(=O)(=O)c1ccc2c(c1)CCC(=O)N2	i
Brc1ccc(-n2nnnc2-c2ccccc2)c(Br)c1	i
Cc1c(C(=O)N2CCN(C)CC2)oc2ccc(S(=O)(=O)N3CCCCCC3)cc12	i
CC(C)N(C(=O)Nc1cccc(Cl)c1)C(C)C	i
COc1cccc(C(O)=Cc2nc3cc(Cl)ccc3oc2=O)c1	i
COc1cccc(OC)c1C(=O)N1CCN=C1SCc1ccc(F)cc1	i
O=C(Nc1cccc(Br)c1)c1ccc(F)cc1	i
COc1ccc(C(=O)N2CCN(c3ccc([N+](=O)[O-])cc3)CC2)cc1OC	i
CCc1cc(N2CCOC(CCOC)C2)nc(N2CCOCC2)n1 (configuration not stated)	i
O=C1c2ccccc2NC(c2cccc(F)c2)N1c1ccc(F)cc1 (configuration not stated)	i
Cc1ccc(S(=O)(=O)N2CCCCC2)cc1[N+](=O)[O-]	i
C=CCN(CC=C)C(=O)CN1CC=C(n2c(=O)[nH]c3ccccc32)CC1	31%*
O=c1[nH]c2c(s1)C1c3cc([N+](=O)[O-])ccc3OCC1CS2 (configuration not stated)	i
CC1(C)CC(=O)C2=C(C1)Nc1ccccc1NC2c1ccc(Cl)c([N+](=O)[O-])c1 (configuration not stated)	i
Cc1cc(NC(=O)CCS(=O)(=O)c2cccc3nsnc23)ccc1Br	i
SMILES	ST2 IL33 inh
CCc1cnc(C)nc1N1CCCC(Cc2cccnc2)C1 (configuration not stated)	i
CC(C)C1CN(C(=O)CN2CCCC2)CCC(=O)N1CC1CC1 (configuration not stated)	i
N#Cc1c(-c2ccc(Cl)cc2)cc(-c2cccs2)nc1SCC(N)=O	i
CCOc1ccccc1NS(=O)(=O)c1ccc(CC(C)C)cc1	i
Cc1cc(/C=C2\C(=O)NC(=O)N(C)C2=O)c(C)n1-c1ccc(F)c(Cl)c1	46%*
CN(C(=O)CC(c1ccccc1)c1ccc2c(c1)OCO2)C1CCOCC1 (configuration not stated)	i
COc1ccc(N=Cc2cc(Br)cc(Cl)c2O)cc1	i
CCCc1cc(-c2cc(NC3CCNCC3)nc3[nH]ccc23)nc(C)n1	38%*
CCOc1ccc(-n2c(SCc3ccc(C)cc3)nc3c(c2=O)SCC3)cc1	i
Cc1ccc(C(=O)Nc2cc(Cl)ccc2C)cc1	i
O=S(=O)(c1ccc(Cl)cc1)N(CCCN1CCOCC1)Cc1cccs1	i
Cc1cc(Oc2ccccc2F)c(F)cc1[N+](=O)[O-]	31%*
CC(=O)NC1=NC(=O)/C(=C/c2ccc(-c3cccc(Cl)c3)o2)S1	i
Cc1ccccc1OCC(O)Cn1c(N2CCN(C)CC2)nc2c1c(=O)n(C)c(=O)n2C (configuration not stated)	i
COc1ccc2oc(=Nc3cccc(C#N)c3)c(C(=O)NC(C)=O)cc2c1	i
Cc1ccc(NC(=O)CSc2cn(CCNC(=O)c3ccccc3F)c3ccccc23)cc1	i
CCOC(=O)c1sc(=Nc2ccc(C)cc2)n(CCN2CCOCC2)c1C	i
CC(C)Oc1ccc(C(O)=C2C(=O)C(=O)N(c3nccs3)C2c2ccc([N+](=O)[O-])cc2)cc1 (configuration not stated)	35%*
Brc1ccc(CSc2nnc3c(n2)[nH]c2ccccc23)cc1	i
COC(=O)C1=C(C)Nc2ncnn2C1c1ccc(Br)cc1 (configuration not stated)	i
CC(C)(C)C1CCc2c(sc(NC(=O)c3ccccc3F)c2C(=O)O)C1 (configuration not stated)	i
CN(CCCNC(=O)Cn1nc(-c2ccccc2)ccc1=O)Cc1ccccc1	i
CC(=O)c1ccc(NC(=O)c2cc3cc(Br)ccc3oc2=O)cc1	39%*
CCn1c(C)cc(C)c(C(=O)Nc2ccc(NC(=O)CC(C)C)c(OC)c2)c1=O	i
CCCN(CCC)CCCNC(=O)c1cc2cc3ccc(OC)cc3nc2o1	i
SMILES	ST2 IL33 inh
O=C(c1cn(C2CCCCC2)nn1)N1CCCC(OCc2ccccc2)C1 (configuration not stated)	i
CCN1CCN(CC(=O)N2CCCc3c2c(=O)oc2ccc(OCc4ccccc4)cc32)CC1	30%*
CC(=O)Nc1ccc2cccccc1-2	56%*
Cc1ccc(C)c(S(=O)(=O)Nc2ccccc2Cl)c1	i
Cc1ccc(N=Cc2nc(-c3ccc(Br)cc3)oc2O)cc1Cl	i
CCN(CC)c1ccc(C2Oc3nc(SC)nnc3-c3ccccc3N2C(C)=O)c(OC)c1 (configuration not stated)	36%*
Cc1cc(-n2cnnc2Cc2cccnc2)n(C)n1	i
CC(=O)Nc1cccc(C(=O)c2cccc(NC(C)=O)c2)c1	i
CCOc1ccc(-c2csc(NC(=O)c3ccc(OC)c(OC)c3)n2)cc1	i
Cc1ccccc1-n1nc(C)c([C@H]2C=C[C@@H](O)C2)c1C	i
Cc1cccc2c(=O)c(C(=O)N3CCOC(C(F)(F)F)C3)c[nH]c12 (configuration not stated)	i
COc1ccc(/C=C/C(=O)OC[C@H]2O[C@@H](OC(CCc3ccc(O)cc3)CC(=O)CCc3ccc(O)cc3)[C@H](O)[C@@H](O)[C@@H]2O)cc1OC (some centres not stated)	i
Cc1cccc(Cc2c(C)nc3nc(SCC(=O)NCc4ccc5c(c4)OCO5)nn3c2C)c1	i
CC(C)(C)NC(=O)C1(S(=O)(=O)c2ccc(Cl)cc2)CC1	i
COCC(=O)N1CCC(Oc2ccc(C(=O)N(C)Cc3cccs3)cc2)CC1	i
O=C(Nc1ccc(F)c(Cl)c1)c1cc2c(=O)n3ccccc3nc2s1	i
CN(C)c1ccc(NC(=O)CCC(=O)O)cc1	51%*
CS(=O)(=O)N(CC(=O)Nc1ccc(CSc2ccccc2)cc1)c1ccccc1F	i
COc1cc(NC(=O)COc2ccc(Cl)cc2Cl)c2ncccc2c1	i
CCN(CC1CCCN(CCc2cccc(OC)c2)C1)C(=O)Cc1nonc1C (configuration not stated)	i
Cc1c(Cl)cccc1-n1ncnc1-c1cccc([N+](=O)[O-])c1	35%*
CC1CN(c2ncnc3nc[nH]c23)CC(C)O1 (configuration not stated)	i
CCOC(=O)C1C(=O)C=C(c2ccc(OC)c(OC)c2)CC1c1ccc(CC)cc1 (configuration not stated)	i
CCn1cc(C(=O)NCCCN2CCCC2)c(=O)c2cc(S(=O)(=O)N3CCOCC3)ccc21	i
CCc1nc(NC)nc(OC)n1	68%*
O=C(Nc1ccccc1O)c1ccc([N+](=O)[O-])cc1	i
CCOc1ccccc1C1C(C(=O)OC2CCCCC2)=C(C)NC2=C1C(=O)CC(C)(C)C2 (configuration not stated)	i
O=C(c1scc2c1OCCO2)N1CCc2c([nH]c3ccccc23)C1c1ccccn1 (configuration not stated)	i
